Values joined by “and” are separate entries in the source; they are usually repeats but may differ in a detail not shown here. Identical values can stand only once. Records with an inconclusive call do not appear. Where a call stands in place of a potency, no number is given. Active and inactive are the calls of the source. Calls follow the shape of the dose curve; as a rule, active = well fitted cell-killing curve with a large enough effect; inconclusive = small, poorly fitted or top-dose-only effect, or effect the other way; inactive = flat fitted curve, though single readings scatter.
Potency is read from the fitted curve at half-maximal effect.

The subject of one assay is Hek293T. Briefly: Primary qHTS to identify gynecologic anti-cancer compounds using libraries of approved drugs and bioactive compounds (AID 1345084). Also: nearly all actives have a fitted effect of over 55% in size. Conditions: Gynecologic cancer cell panel viability, ATPlite luminescence, 48 h, control line for the selectivity index; series mostly up to 57.5 µM. The method in brief:
(§1)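 Luminescence from the ATPlite ATP-monitoring reagent indicates viable cell number; lower signal means cytotoxicity. Cells received compound 16 h after seeding and were exposed for 48 h across five concentrations.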
For orientation: In qHTS, concentration-response curves come from the screen itself.
For the compound `O=c1[nH]c2ccccc2n1CCCN1CCC(n2c(=O)[nH]c3cc(Cl)ccc32)CC1`, the Potency result is “inactive”.
On to `C[C@]12CCC(=O)C(O)=C1CC[C@@H]1[C@@H]2CC[C@]2(C)C(=O)CC[C@@H]12`, for which the Potency result is “inactive”.
Regarding `C#CCOC(C(=O)OCCN(C)C)(c1ccccc1)c1ccccc1`, the Potency entry is “inactive”.
The same measure, in the same setting: as for `CC(C)=CCOc1c2occc2cc2ccc(=O)oc12`, the entry is “inactive”; as for `CC[N+]1(C)CCCC(OC(=O)C(O)(c2ccccc2)c2ccccc2)C1` (configuration not stated), “inactive”.
Same read-out and setting: as for `CCCC(C)(COC(N)=O)COC(=O)NC(C)C` (configuration not stated), the entry is “inactive”; as for `c1ccc2c(c1)OCC(C1=NCCN1)O2` (configuration not stated), 28.2 µM (active).
For the compound `C[C@H]1O[C@@H](O[C@H]2[C@@H](O)C[C@H](O[C@H]3[C@@H](O)C[C@H](O[C@H]4CC[C@@]5(C)[C@H](CC[C@@H]6[C@@H]5CC[C@]5(C)[C@@H](C7=CC(=O)OC7)CC[C@]65O)C4)O[C@@H]3C)O[C@@H]2C)C[C@H](O)[C@@H]1O`, the Potency is 282 nM (active) and 224 nM (active).
The same measure, in the same setting: the value for `C=C(C)[C@H]1Cc2c(ccc3c2O[C@@H]2COc4cc(OC)c(OC)cc4[C@@H]2C3=O)O1` was 0.891 µM (active).
Still for that read-out and setting: as for `N[C@@H](Cc1ccc(N(CCCl)CCCl)cc1)C(=O)O`, the entry is “inactive”; as for `Cc1cc(SCc2sc(-c3ccc(C(F)(F)F)c(F)c3)nc2C)ccc1OCC(=O)O`, “inactive”; as for `Oc1cc(Cl)ccc1Oc1ccc(Cl)cc1Cl`, “inactive”.
With `C#CCN(C)[C@H](C)Cc1ccccc1`, the Potency result was “inactive”.
The same measure, in the same setting: the value for `N#CC(C#N)=Cc1ccc(O)c(O)c1` was “inactive”.
Take `CC[C@@H](CO)NC(=O)[C@@H]1C=C2c3cccc4[nH]cc(c34)C[C@H]2N(C)C1`: the Potency result is “inactive”.
On the same count and under the same terms, the value for `Clc1ccc(COC(Cn2ccnc2)c2ccc(Cl)cc2Cl)cc1` (configuration not stated) was “inactive”; that for `Oc1ccc(Cl)cc1Cc1ccccc1` was “inactive”.
As for `CCC(=O)C(CC(C)N(C)C)(c1ccccc1)c1ccccc1` (configuration not stated), the Potency result is “inactive”.
Still for that read-out and setting: the value for `CC(C)CC(N(C)C)C1(c2ccc(Cl)cc2)CCC1` (configuration not stated) was “inactive”.
The same measure, in the same setting: as for `FC(F)(F)c1cccc(C2=CCN(CCc3ccc4ccccc4c3)CC2)c1`, the entry is “inactive”; as for `CN(C)[C@@H]1C(=O)C(C(N)=O)=C(O)[C@@]2(O)C(=O)C3=C(O)c4c(O)cccc4[C@@](C)(O)[C@H]3C[C@@H]12`, “inactive”; as for `CCCN1CCC[C@@H]2Cc3nc(N)ncc3C[C@H]21`, “inactive”.

For another assay, the system named is JEG-3. Described as above. Conditions: Gynecologic cancer cell panel viability, ATPlite luminescence, 48 h; series mostly up to 57.5 µM. The method in brief: as §1
(In general: In ATP-based viability assays light output follows the ATP content of the culture.)
With `CC(C)=CCOc1c2occc2cc2ccc(=O)oc12`, the Potency result was “inactive”.
For the compound `CNC(=O)N1N=C(c2ccc(N)cc2)c2cc3c(cc2CC1C)OCO3` (configuration not stated), the Potency result was “inactive”.
Still for that read-out and setting: the value for `Clc1ccc(CCC(Cn2ccnc2)Sc2c(Cl)cccc2Cl)cc1` (configuration not stated) was “inactive”; that for `Fc1ccc(C(OCCN2CCN(CCCc3ccccc3)CC2)c2ccc(F)cc2)cc1` was “inactive”.
For `CNC(=O)c1ccc(N2C(=S)N(c3ccc(C#N)c(C(F)(F)F)c3)C(=O)C23CCC3)cc1F`, the Potency result is “inactive”.
Same read-out and setting: as for `COc1ccc2c(c1OC)CN1CCc3cc4c(cc3C1C2)OCO4` (configuration not stated), the entry is “inactive”; as for `CC(=O)Nc1cc([As](=O)(O)O)ccc1O`, “inactive”.
Consider `CCOC(=O)C1(c2ccccc2)CCN(CCC(C#N)(c2ccccc2)c2ccccc2)CC1`, for which the Potency result is “inactive”.

In the next assay the test system is OV90. Described as above. The settings on record: Gynecologic cancer cell panel viability, ATPlite luminescence, 48 h; series mostly up to 57.5 µM. The method in brief: as §1
`O=c1[nH]c2ccccc2n1CCCN1CCC(n2c(=O)[nH]c3cc(Cl)ccc32)CC1`: the Potency entry is “inactive”.
On to `C[C@]12CCC(=O)C(O)=C1CC[C@@H]1[C@@H]2CC[C@]2(C)C(=O)CC[C@@H]12`, for which the Potency result is “inactive”.
On the same count and under the same terms, as for `C#CCOC(C(=O)OCCN(C)C)(c1ccccc1)c1ccccc1`, the entry is “inactive”; as for `CC(C)=CCOc1c2occc2cc2ccc(=O)oc12`, “inactive”.
As for `CCCC(C)(COC(N)=O)COC(=O)NC(C)C` (configuration not stated), the Potency entry was “inactive”.
Turning to `C[C@H]1O[C@@H](O[C@H]2[C@@H](O)C[C@H](O[C@H]3[C@@H](O)C[C@H](O[C@H]4CC[C@@]5(C)[C@H](CC[C@@H]6[C@@H]5CC[C@]5(C)[C@@H](C7=CC(=O)OC7)CC[C@]65O)C4)O[C@@H]3C)O[C@@H]2C)C[C@H](O)[C@@H]1O`, the Potency was 0.708 µM (active).
The same measure, in the same setting: as for `Fc1ccc(C(OCCN2CCN(CCCc3ccccc3)CC2)c2ccc(F)cc2)cc1`, the figure is 22.4 µM (active); as for `Cc1cc(SCc2sc(-c3ccc(C(F)(F)F)c(F)c3)nc2C)ccc1OCC(=O)O`, “inactive”; as for `COc1ccc(Cc2nccc3cc(OC)c(OC)cc23)cc1OC`, 11.2 µM (active).
Same read-out and setting: the value for `CNC(=O)c1ccc(N2C(=S)N(c3ccc(C#N)c(C(F)(F)F)c3)C(=O)C23CCC3)cc1F` was “inactive”; that for `Oc1cc(Cl)ccc1Oc1ccc(Cl)cc1Cl` was “inactive”.
Consider `CC(=O)Nc1cc([As](=O)(O)O)ccc1O`, for which the Potency result is “inactive”.
With `C#CCN(C)[C@H](C)Cc1ccccc1`, the Potency entry was “inactive”.
For the compound `N#CC(C#N)=Cc1ccc(O)c(O)c1`, the Potency entry was “inactive”.
The same measure, in the same setting: the value for `CC[C@@H](CO)NC(=O)[C@@H]1C=C2c3cccc4[nH]cc(c34)C[C@H]2N(C)C1` was “inactive”; that for `Clc1ccc(COC(Cn2ccnc2)c2ccc(Cl)cc2Cl)cc1` (configuration not stated) was 17.8 µM (active); that for `CC(C)CC(N(C)C)C1(c2ccc(Cl)cc2)CCC1` (configuration not stated) was “inactive”.
On the same count and under the same terms, the value for `FC(F)(F)c1cccc(C2=CCN(CCc3ccc4ccccc4c3)CC2)c1` was “inactive”; that for `CN(C)[C@@H]1C(=O)C(C(N)=O)=C(O)[C@@]2(O)C(=O)C3=C(O)c4c(O)cccc4[C@@](C)(O)[C@H]3C[C@@H]12` was “inactive”.
Same read-out and setting: the value for `CCCN1CCC[C@@H]2Cc3nc(N)ncc3C[C@H]21` was “inactive”; that for `CCCC1CCCCN1` (configuration not stated) was “inactive”.
For the compound `CCC(COC(=O)c1cc(OC)c(OC)c(OC)c1)(c1ccccc1)N(C)C` (configuration not stated), the Potency entry is “inactive”.

The values above are taken from PubChem BioAssay (NCATS).
